Drawing on PubChem BioAssay (EPA / NIEHS), this text covers outcome and AC50 for seven compounds.

A short description of experiment [1]: APR_HepG2_NuclearSize_24hr: Apredica 24-hour HepG2 Assay for Nuclear Size (AID 2282907). The conditions noted are these: high-content imaging, actives raise or lower the signal. In outline:
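Nuclear size is measured by fluorescence high-content imaging of Hoechst-labelled HepG2 nuclei after 24 hr of treatment (0.39–200 uM, 0.5% DMSO). Cells are fixed in 3.7% formaldehyde before staining, and DMSO serves as the baseline for bidirectional curve fitting.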

A short description of experiment [2]: APR_HepG2_CellLoss_24hr: Apredica 24-hour HepG2 Assay for Cell Loss (AID 2282908). The conditions noted are these: high-content imaging. In outline:
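Nuclear count serves as the viability measure: treated cells are fixed, permeabilized and labelled with Hoechst 33342, and six images per well are analysed to identify valid nuclei. Doses span 0.39–200 uM, and activity in either direction is scored against DMSO.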

A short description of experiment [3]: APR_HepG2_MicrotubuleCSK_24hr: Apredica 24-hour HepG2 Assay for Microtubule CSK Stabilty (AID 2282909). The settings on record: HepG2 microtubule cytoskeleton imaging, actives raise or lower the signal. In outline:
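Compounds were applied to HepG2 cells for 24 hours across 0.39–200 uM in duplicate, with final DMSO at 0.5% v/v. Fixed, permeabilized cells were labeled for alpha-tubulin and nuclei, and tubulin fluorescence was quantified by imaging, fitted bidirectionally against DMSO.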

Experiment [4] in a line: APR_HepG2_MitoticArrest_24hr: Apredica 24-hour HepG2 Assay for Mitotic Arrest (AID 2282910). The settings on record: high-content imaging, actives raise or lower the signal. In outline: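 HepG2, 24 hr dosing, 0.39–200 uM, 0.5% DMSO final. Formaldehyde-fixed, Triton-permeabilised, anti-phospho-histone H3 plus Hoechst. ArrayScan imaging at 20x; bidirectional fit vs DMSO baseline.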

Experiment [5] in a line: APR_HepG2_MitoMembPot_24hr: Apredica 24-hour HepG2 Assay for Mitochondrial Membrane Potential (AID 2282911). The settings on record: imaging, actives raise or lower the signal. In outline: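 HepG2 human liver cells were exposed 24 hr to compounds at 0.39–200 uM (final DMSO 0.5% v/v) in duplicate. MitoTracker Red CMXRos (250 nM, 30 min) was loaded before formaldehyde fixation; fluorescence was imaged by ArrayScan HCS and fitted bidirectionally versus DMSO.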

A short description of experiment [6]: APR_HepG2_MitoMass_24hr: Apredica 24-hour HepG2 Assay for Mitochondrial Mass (AID 2282912). The conditions noted are these: high-content imaging, actives raise or lower the signal. In outline:
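After 24 hr of treatment at 0.39 to 200 uM, HepG2 cells take up 250 nM MitoTracker Red CMXRos for 30 min and are then fixed with 3.7% formaldehyde. Per-well images are quantified, and any change in either direction is scored against solvent.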

The nature of experiment [7]: APR_HepG2_p53Act_24hr: Apredica 24-hour HepG2 Assay for p53 Activation (AID 2282913).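 Also: p53 protein immunofluorescence averaged per cell in HepG2 with Hoechst nuclei.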 The settings on record: high-content imaging, actives raise or lower the signal. In outline: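 HepG2 cells exposed 24 hr to compounds at 0.39–200 uM (10 concentrations, duplicate), final DMSO 0.5% v/v. After formaldehyde fixation and Triton permeabilization, p53 was immunolabeled (sheep anti-p53, Cy5 secondary) with Hoechst 33342 nuclear counterstain, then imaged by high-content fluorescence microscopy.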

Experiment [8] is described as follows: APR_HepG2_CellCycleArrest_72hr: Apredica 72-hour HepG2 Assay for Cell Cycle Arrest (AID 2282914). The conditions noted are these: high-content imaging, actives raise or lower the signal. In outline: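 HepG2 cells were exposed to compounds at 0.39–200 uM (0.5% v/v DMSO final, duplicates) for 72 hr, fixed in 3.7% formaldehyde, permeabilized and stained with Hoechst 33342. Nuclear DNA content was quantified by high-content imaging; gain or loss of signal was fitted bidirectionally against DMSO.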

A short description of experiment [9]: APR_HepG2_CellLoss_72hr: Apredica 72-hour HepG2 Assay for Cell Loss (AID 2282915). The settings on record: high-content imaging. In outline: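 HepG2 cells exposed 72 h to compound at 0.39–200 uM (10 concentrations, duplicate) in 0.5% DMSO. Fixed with 3.7% formaldehyde and Hoechst 33342-stained. Imaged at 20x; nuclear count gives cell number, fitted bidirectionally versus DMSO.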

Experiment [10] can be described thus: APR_HepG2_P-H2AX_72hr: Apredica 72-hour HepG2 Assay for H2AX Phosphorylation (AID 2282916).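 Also: phospho-histone H2A.x immunostain intensity per cell marking DNA damage.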 The conditions noted are these: imaging, actives raise or lower the signal. In outline: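 Human hepatoma HepG2 cells are dosed across ten concentrations (0.39 to 200 uM, 0.5% v/v DMSO) and incubated 72 hr. Phospho-histone H2A.x is then detected by antibody staining alongside c-Jun and Hoechst, and quantified by automated fluorescence imaging.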

Experiment [11] can be described thus: APR_HepG2_MitoMembPot_72hr: Apredica 72-hour HepG2 Assay for Mitochondrial Membrane Potential (AID 2282917). The settings on record: imaging, actives raise or lower the signal. In outline:
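HepG2 cells dosed 72 hr with compound at 0.39–200 uM in duplicate, 0.5% v/v DMSO final. Mitochondria stained with 250 nM MitoTracker Red CMXRos for 30 min before formaldehyde fixation, imaged by high-content fluorescence; bidirectional fit versus DMSO.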

Experiment [12] in a line: APR_HepG2_MitoticArrest_72hr: Apredica 72-hour HepG2 Assay for Mitotic Arrest (AID 2282918). The conditions noted are these: high-content imaging, actives raise or lower the signal. In outline: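 HepG2 cells were exposed for 72 hr to compound at 0.39–200 uM (10 concentrations, duplicate) in 0.5% v/v DMSO, fixed in 3.7% formaldehyde, immunostained for phospho-histone H3 with Hoechst 33342 and imaged by high-content fluorescence; bidirectional fits versus DMSO.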

A short description of experiment [13]: APR_HepG2_MicrotubuleCSK_72hr: Apredica 72-hour HepG2 Assay for Microtubule CSK Stabilty (AID 2282919). The conditions noted are these: HepG2 microtubule cytoskeleton, high-content imaging, actives raise or lower the signal. In outline: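 HepG2, 72 hr cmpd exposure, 0.39–200 uM (10 pts, duplicate), 0.5% DMSO. 3.7% formaldehyde fix, 0.5% Triton perm, anti-alpha-tubulin/Cy5 plus Hoechst. HCS fluorescence intensity; bidirectional fit vs DMSO baseline; taxol as positive control.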

Experiment [14] in a line: APR_HepG2_P-H2AX_24hr: Apredica 24-hour HepG2 Assay for H2AX Phosphorylation (AID 2282920). The settings on record: high-content imaging, actives raise or lower the signal. In outline:
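HepG2 human liver cells were exposed for 24 hr to compounds at 0.39–200 uM in duplicate, with 0.5% v/v DMSO final. Fixed cells were immunostained for phospho-histone H2A.x plus Hoechst 33342, imaged by HCS fluorescence, and fitted bidirectionally against DMSO.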

Experiment [15] can be described thus: APR_HepG2_StressKinase_72hr: Apredica 72-hour HepG2 Assay for Stress Kinase (AID 2282921). The conditions noted are these: HepG2 stress kinase (phospho-c-Jun) imaging, actives raise or lower the signal. In outline:
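After a 72 h compound treatment spanning 0.39 to 200 uM, formaldehyde-fixed cells are labelled for phosphorylated c-Jun and nuclei, imaged by automated fluorescence microscopy, and activity is fitted in both directions relative to DMSO controls.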

Experiment [16] is described as follows: APR_HepG2_StressKinase_24hr: Apredica 24-hour HepG2 Assay for Stress Kinase (AID 2282922). The settings on record: HepG2 stress kinase (phospho-c-Jun) imaging, actives raise or lower the signal. In outline:
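Read-out: phospho-c-Jun immunofluorescence (Cy3 secondary) quantified by high-content imaging at 20x, nuclei defined by Hoechst 33342. Human HepG2 liver cells dosed 24 hr, 0.39–200 uM, DMSO 0.5% v/v; gain or loss of signal fitted relative to DMSO.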

Experiment [17] is described as follows: APR_HepG2_MitoMass_72hr: Apredica 72-hour HepG2 Assay for Mitochondrial Mass (AID 2282924).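 Also: MitoTracker Red CMXRos stain intensity per cell imaged as mitochondrial mass.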 The conditions noted are these: high-content imaging, actives raise or lower the signal. In outline:
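Read-out: MitoTracker Red fluorescence intensity from automated imaging (20x, six fields per well) in human HepG2 liver cells. Dosing ran 72 hr, 0.39–200 uM, 0.5% DMSO; bidirectional curve fitting versus DMSO baseline.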

The nature of experiment [18]: APR_HepG2_NuclearSize_72hr: Apredica 72-hour HepG2 Assay for Nuclear Size (AID 2282925). The conditions noted are these: high-content imaging, actives raise or lower the signal. In outline: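 Read-out: nuclear diameter from Hoechst 33342 images (ArrayScan, 20x, six fields/well), via cell-cycle image analysis. HepG2 were dosed 0.39–200 uM for 72 hr in 0.5% DMSO. Bidirectional fit relative to DMSO.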

A short description of experiment [19]: ATG_CRE_CIS: Attagene CIS-FACTORIAL HepG2 Assay for human cAMP Responsive Element (CRE) binding protein 3 (AID 2282926). The conditions noted are these: HepG2 CRE cis-reporter, Attagene multiplexed mRNA; actives raise or lower the signal. In outline: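 Capillary electrophoresis of 6-FAM-labelled, HpaI-digested PCR products quantified reporter transcripts. These came from HepG2 transiently transfected with cis-element reporters and exposed to test chemicals for 24 hours, with DMSO defining baseline activity.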

Calls of active or inactive are those of the source. The calls were made as follows: active = hit-call score of the fitted dose curve at least 0.9, where 1 is the maximum; inactive = score below 0.9.

In general, AC50 refers to the midpoint of the concentration-response curve, whichever way the signal moves. Regarding `CCOC(=O)NCCOc1ccc(Oc2ccccc2)cc1`, the result in experiment [1], in experiment [2], in [3], in experiment [4], in [6] and in experiment [7] was inactive. Further, the call in experiment [8], in experiment [10], in [12], in experiment [14], in experiment [15] and in experiment [16] was inactive. In addition, the result in experiment [17], in experiment [18] and in experiment [19] was inactive. Also, the AC50 in experiment [5] was 56.2 µM (active); in experiment [9], 52.8 µM (active); in experiment [11], 78.2 µM (active); in experiment [13] it was 79.4 µM (active).

Consider `OB(O)O`, for which the call in [1], in [2], in [3], in [4], in experiment [5] and in experiment [6] was inactive. For the same compound, the result in experiment [7], in experiment [8], in experiment [9], in experiment [10], in experiment [11] and in experiment [12] was inactive. The compound was called inactive in [13], in experiment [14], in [15], in experiment [16], in experiment [17] and in experiment [18]. In addition, the call in [19] was inactive.

With `C[C@]12CC[C@@H]3c4ccc(O)cc4C[C@@H](CCCCCCCCCS(=O)CCCC(F)(F)C(F)(F)F)[C@H]3[C@@H]1CC[C@@H]2O` (some centres undefined), the call in experiment [1], in experiment [2], in [3], in experiment [4], in experiment [5] and in experiment [6] was inactive. The result in experiment [7], in [8], in experiment [9], in [10], in experiment [12] and in experiment [13] was inactive. For the same compound, the outcome in experiment [14], in experiment [15], in experiment [16], in experiment [17] and in experiment [18] was inactive. Moreover, the concentration at half-maximal activity (AC50) in experiment [11] was 22 µM (active).

Regarding `CCN(CC)C(=O)c1cccc(C)c1`, the result in experiment [1], in [2], in experiment [3], in experiment [4], in experiment [5] and in experiment [6] was inactive. The compound was called inactive in experiment [8], in experiment [9], in [10], in experiment [11], in experiment [12] and in experiment [13]. The result in experiment [14], in experiment [15], in experiment [16], in experiment [17], in experiment [18] and in [19] was inactive.

With `CCCOC(=O)c1ccc(C(=O)OCCC)nc1`, the compound was called inactive in experiment [1], in [2], in experiment [3], in experiment [4], in [5] and in experiment [6]. The call in experiment [7], in experiment [8], in experiment [9], in experiment [10], in experiment [11] and in experiment [12] was inactive. The compound was classed as inactive in experiment [13], in [14], in experiment [15], in [16], in experiment [17] and in experiment [18]. Also, the call in [19] was inactive.

On to `c1ccc2[nH]c(-c3cscn3)nc2c1`, for which the compound was called inactive in experiment [1], in experiment [2], in [3], in experiment [4], in experiment [5] and in experiment [6]. Further, the compound was classed as inactive in experiment [8], in experiment [9], in experiment [10], in experiment [11], in experiment [12] and in experiment [13]. Moreover, the result in experiment [14], in [15], in [16], in experiment [17], in [18] and in experiment [19] was inactive.

As for `COC(=O)c1ccccc1C(=O)O`, the compound was classed as inactive in experiment [1], in experiment [2], in experiment [3], in experiment [4], in experiment [5] and in experiment [6]. Besides, the compound was classed as inactive in [7], in experiment [8], in [9], in experiment [10], in experiment [11] and in [12]. For the same compound, the compound was called inactive in [13], in experiment [14], in [15], in experiment [16], in experiment [17] and in experiment [18].
